The whole screen tested about 310,000 compounds, of which about 14,000 (4.5%) showed an effect of 50% or more. Effects have a minus sign here. Shown is part of a subset that was picked to be rich in strong results.
Target: human ether-à-go-go-related gene (hERG) potassium channel (human, UniProt Q12809)
Assay: primary screen, population patch clamp on CHO cells stably expressing hERG; higher = less effect of the substance
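Also: peak tail current of the secondary pulse compared with the same well before compound.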

Sequence of human ether-à-go-go-related gene (hERG) potassium channel (Q12809 whole entry, looked up): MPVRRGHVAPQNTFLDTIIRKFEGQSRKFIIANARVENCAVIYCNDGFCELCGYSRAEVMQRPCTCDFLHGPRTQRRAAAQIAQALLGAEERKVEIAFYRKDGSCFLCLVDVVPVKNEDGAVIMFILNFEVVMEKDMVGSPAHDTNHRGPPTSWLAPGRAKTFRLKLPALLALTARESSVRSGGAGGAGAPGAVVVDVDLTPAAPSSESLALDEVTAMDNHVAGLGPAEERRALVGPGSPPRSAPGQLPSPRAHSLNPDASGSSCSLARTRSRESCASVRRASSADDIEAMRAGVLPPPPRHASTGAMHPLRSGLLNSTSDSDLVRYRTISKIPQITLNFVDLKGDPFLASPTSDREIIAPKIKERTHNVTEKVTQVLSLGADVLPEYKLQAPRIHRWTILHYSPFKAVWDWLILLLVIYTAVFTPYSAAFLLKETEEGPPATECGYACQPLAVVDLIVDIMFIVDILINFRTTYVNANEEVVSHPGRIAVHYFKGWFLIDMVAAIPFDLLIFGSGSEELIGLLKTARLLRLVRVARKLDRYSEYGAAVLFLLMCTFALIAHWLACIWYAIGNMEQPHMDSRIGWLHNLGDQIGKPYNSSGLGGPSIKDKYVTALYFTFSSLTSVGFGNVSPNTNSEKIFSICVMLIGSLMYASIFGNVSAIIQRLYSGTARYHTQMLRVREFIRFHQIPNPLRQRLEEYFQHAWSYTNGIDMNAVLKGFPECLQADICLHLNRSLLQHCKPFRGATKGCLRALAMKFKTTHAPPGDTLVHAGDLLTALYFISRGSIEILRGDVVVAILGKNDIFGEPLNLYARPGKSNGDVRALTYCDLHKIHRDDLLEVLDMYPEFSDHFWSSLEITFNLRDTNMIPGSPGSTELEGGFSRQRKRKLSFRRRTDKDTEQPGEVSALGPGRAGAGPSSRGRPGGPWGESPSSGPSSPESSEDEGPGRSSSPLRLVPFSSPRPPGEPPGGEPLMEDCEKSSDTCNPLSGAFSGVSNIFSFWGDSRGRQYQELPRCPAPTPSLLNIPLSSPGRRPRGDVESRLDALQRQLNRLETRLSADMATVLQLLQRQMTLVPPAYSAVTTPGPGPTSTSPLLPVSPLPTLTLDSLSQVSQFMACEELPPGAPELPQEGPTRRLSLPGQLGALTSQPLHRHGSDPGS

| SMILES | hERG current change (%, negative = inhibition) at 10uM [%] |
| --- | --- |
| O=[N+]([O-])c1ccccc1N(CC1CO1)S(=O)(=O)c1ccccc1 (stereo not drawn) | 2.02 |
| O=C(NCCN1CCOCC1)c1cc(-c2cccs2)nc2ccccc12 | -13.1 |
| COc1ccccc1NC(=O)c1sc2nc(Cc3ccccc3)cc(C(F)(F)F)c2c1N | -7.85 |
| O=C(COC(=O)C1CCN(C(=O)c2ccc(Cl)cc2)CC1)Nc1ccccc1F | -56.9 |
| CSCCCNC(=O)c1ccc(OC2CCN(C(=O)c3cccnc3)CC2)cc1 | -11.4 |
| COc1cccc(-n2c(CN3CCN(c4ccccc4)CC3)nc3ccc([N+](=O)[O-])cc3c2=O)c1 | -8.34 |
| CC(C)CCCN1CCN=C1Nc1ccccc1 | -3.11 |
| CS(=O)(=O)c1ccc(Cl)c(NC(=O)CSc2nc3ccccc3c(=O)n2CCCN2CCOCC2)c1 | -47.7 |
| Cc1ccccc1C(=O)c1cccn1CC(=O)N1CCCCC1 | 10.6 |
| CC(Sc1ncnc2ccccc12)C(=O)Nc1ccc2c(c1)OCCO2 (stereo not drawn) | 5.25 |
| COc1ccccc1N1CCN(C(=O)Cn2c(=O)[nH]c3ccsc3c2=O)CC1 | -1.18 |
| C=CCn1nc2ccccc2c1OC | 3.76 |
| CCOc1c(C)cc2[nH]c(CCC(=O)O)nc2c1C.Cl | -0.00982 |
| CC(=O)c1ccc(N2CCN(CC(=O)NCc3ccccc3)CC2)cc1 | -44.3 |
| O=C(CCCN1C(=O)CSc2ncccc21)N1CCN(Cc2ccccc2)CC1 | 6.42 |
| COc1ccc(CCC(=O)N2CCN(S(=O)(=O)c3cccc(Cl)c3)CC2)cc1 | -34.8 |
| O=C(COC(=O)CNC(=O)c1ccco1)Nc1ccccc1OC(F)F | 11.6 |
| c1ccc(-n2cc(CN3CCCC(CN4CCCC4)C3)c(-c3ccc4c(c3)OCO4)n2)cc1 (stereo not drawn) | -29.2 |
| Cc1nnc(NNS(=O)(=O)c2ccc(Cl)cc2)[nH]c1=O | -17.3 |

| SMILES | hERG current change (%, negative = inhibition) at 10uM [%] |
| --- | --- |
| O=C(C1CCC1)N1CCN(S(=O)(=O)c2ccc(Br)cc2Cl)CC1 | -21.8 |
| Cc1cc(C)n(CC(=O)N2CCCC(N3CCN(c4ccc(F)cc4)CC3)C2)n1 (stereo not drawn) | -18.1 |
| COc1ccccc1N(CC(O)CN1CCOCC1)S(=O)(=O)c1ccccc1 (stereo not drawn) | 12.7 |
| COc1ccc(C(CNC(=O)c2cc3ccccc3cc2OC)N2CCCC2)cc1 (stereo not drawn) | -67.5 |
| CNC(=O)C(=O)NCCN1CCN(C(=O)c2ccc([N+](=O)[O-])cc2)CC1 | -39.6 |
| CCN(CC)Cc1ccccc1CNC(=O)c1cccc(S(=O)(=O)Nc2ccc3c(c2)OCO3)c1 | -71.3 |
| Cc1cccc(C)c1OCC(=O)Nc1cccc(S(=O)(=O)N2CCCC2)c1 | 3.77 |
| CC1CCCCN1S(=O)(=O)c1ccc(-n2cnnn2)cc1 (stereo not drawn) | -50.1 |
| COc1ccc2c(-c3ccccc3)cc(SCC(=O)N(C)C)nc2c1 | -22.9 |
| CCCCN(C)CCNC(=O)C1CCN(S(=O)(=O)c2cccc3nsnc23)CC1 | -15.3 |
| Cc1cc(C)cc(NC(=O)C2CCN(c3nc(C)cc(C)n3)CC2)c1 | -3.58 |
| Cc1ccccc1-c1nc(CN2CCC(C(=O)NCc3cccs3)CC2)c(C)o1 | -70.5 |
| O=C(NNC1CC(=O)N(c2ccc(Br)cc2)C1=O)c1ccccn1 (stereo not drawn) | -4.01 |
| CCCC(C)c1nc(C(N)=O)c2[nH]c(=O)n(-c3ccc(OC)c(OC)c3)c2n1 (stereo not drawn) | 12.6 |
| Cc1ccc(S(=O)(=O)N(C)C)cc1NC(=O)CSc1ncn[nH]1 | 3.1 |
| CC(C)c1nnc(NC(=O)C2CCCN2C(=O)Nc2cccc(Cl)c2)s1 (stereo not drawn) | -18 |
| Cc1nc2nc(C)c(CCC(=O)N3CCOCC3)c(C)n2n1 | -21 |
| COc1ccc(-n2c(CN3CCN(c4ccccc4)CC3)nc3ccc([N+](=O)[O-])cc3c2=O)c(OC)c1 | -10.8 |
| Cc1cc(-c2ccc(N3CCOCC3)cc2)nc2ccccc12.Cl | 3.53 |

| SMILES | hERG current change (%, negative = inhibition) at 10uM [%] |
| --- | --- |
| CCN(CC)CCNC(=O)Cn1cnc2sc(C)c(S(=O)(=O)N3CC(C)CC(C)C3)c2c1=O (stereo not drawn) | 24.8 |
| COCCCNC(=O)CCc1c(C)nc2c(-c3ccc(F)cc3)c(C)nn2c1C | -38.5 |
| Cc1ccc(N(CC(O)CN2CCCCC2)S(=O)(=O)c2ccccc2)cc1 (stereo not drawn) | -68 |
| O=C(c1ccco1)N1CCN(c2ncnc3scc(-c4ccc(F)cc4)c23)CC1 | -70.2 |
| O=C(Cc1ccc(Cl)c(Cl)c1)OCC(=O)c1ccc[nH]1 | -24.9 |
| O=C1OC(Nc2cc(Br)cc3cccnc23)c2ccccc21 (stereo not drawn) | -9.92 |
| CCOC(=O)CSCC(=O)N1CCC(Cc2ccccc2)CC1 | 3.24 |
| COc1cccc(CC(=O)N2CCC(n3nccc3NC(=O)C3CCOC3)CC2)c1 (stereo not drawn) | 21.7 |
| Cc1ccc(NC(=O)CN(C)C(=O)c2ccc(Cl)c([N+](=O)[O-])c2)cc1 | -52.1 |
| COc1cc(NC(=O)c2ccc3c(SCC(=O)O)c4c(nc3c2)CCCC4)cc(OC)c1OC | 12.3 |
| CCN(c1ccccc1)S(=O)(=O)c1ccc(Cl)c(NC(=O)CN2CCCCCC2)c1.O=C(O)C(=O)O | 10.1 |
| COc1cccc(NC(=O)CN2CCN(c3ccc(F)cc3)CC2)c1 | -17 |
| CCN(CC)CCNC(=S)NC(=O)c1cn(-c2ccccc2)nc1-c1ccc(OC)cc1 | -27.3 |
| COc1cc(C(=O)OC(C)CN2CCCCC2)cc(OC)c1OC.Cl (stereo not drawn) | -4.43 |
| Cc1cc(=O)n(C)c(=O)n1CCCCCCOc1ccc([N+](=O)[O-])cc1 | -63.9 |
| O=C(CN1CCN(S(=O)(=O)N2CCCCCC2)CC1)Nc1ccc(Br)cc1 | -74.3 |
| C1CCC(C(CC2CCCCN2)C2CCCCC2)CC1.O=C(O)/C=C\C(=O)O (stereo not drawn) | -22.6 |
| O=C(CSc1nnc(Cn2nnc(-c3ccccc3)n2)n1-c1ccccc1)Nc1ccc(F)cc1 | 3.55 |
| CCOc1ccc(NS(=O)(=O)c2ccc(OC)c(NC(=O)c3ccc4c(c3)OCCO4)c2)cc1 | -2.7 |

Source: paper PMC4336329 (PLoS ONE, 2015)
